Assay results from PubChem BioAssay (NCI).
Compounds without any hit were thinned out: in the full panel of roughly 83,000, 20% have a hit.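 Assay: single dose, 48 h. Readout: percent growth (0 = no net growth; negative = cell death). Active: <10.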 Unmarked numbers belong to inactive results. Activity calls are given as the source filed them.

system: M14 melanoma; assay: NCI-60 one-dose screen, 48 h (100 = growth as untreated, 0 = no growth, -100 = all killed); conditions: 10 µM
Experimental: Growth inhibition of the M14 human tumor cell line is measured as a screen for anti-cancer activity. Cells are grown in 96 well plates and exposed to the test compound for 48 hours. Compounds are tested at a single concentration, which is 10^-5 M for most compounds. The reported endpoint is percent growth (GI% or GIPRCNT), where numbers from 0 - 100% represent growth inhibition, and numbers from -100% - 0 represent cell death. For example, a value of 40 represents 60% growth inhibition. A value of 0 means no net growth occurred over the course of the experiment. A value of -40 indicates 40% of cells at the beginning of the experiment died by the end of the experiment. A value of -100 means all cells are dead at the end of the experiment.
NCI-60 Human Tumor Cell Lines Screen was performed using the standard one-dose NCI protocol, which is described in more detail at https://dtp.cancer.gov/discovery_development/nci-60/default.htm.
Compounds with GIPRCNT values below 10 were considered active. Activity score was based on GIPRCNT using the following formula: […]
Score is 0 for GIPRCNT values of 100 or above, 50 for GIPRCNT values of 0, and 100 for GIPRCNT values of -100.

SMILES	growth
O=C(O)c1ccc(-n2cc(CNc3ccc(Cl)cc3)c(-c3ccccc3)n2)cc1	94.3%
O=S(=O)(NCCCNc1nccc(-c2cn(-c3ccccc3)nc2-c2ccc(Cl)c(O)c2)n1)c1ccccc1	60.7%
Oc1cccc(-c2nc3sccn3c2-c2ccncn2)c1	19.4%
O=C(O)c1cn(C2CC2)c2cc(N3CCN(C(=O)c4cc(-c5ccc(Cl)cc5)nc5ccccc45)CC3)c(F)cc2c1=O	84.4%
CCN(CC)CCNc1ccc(C)c2sc3cc(Cl)ccc3c(=O)c12	-64.9% (active)
Oc1ccc(/C=N/N=C2c3ccccc3-c3ccccc32)c(O)c1	74.4%
CN(C)CCCOc1cccc(NC2=C(Cl)C(=O)C(Nc3cccc(OCCCN(C)C)c3)=C(Cl)C2=O)c1	-75.6% (active)
COc1ccc(/C=C2\CCCC3C2=Nc2ccccc2NC3c2ccc(OC)cc2)cc1 (stereo not given)	71.1%
COc1ccc(-c2cc(-c3ccc(Cl)cc3)nc(SCCCC(=O)NO)n2)cc1OC	-40.2% (active)
COC1OC(COS(=O)OC)C(O)C(O)C1OS(=O)OC (stereo not given)	96.6%
COCCn1cc(-c2nc(-c3cccnc3)cs2)c2cc(F)ccc21	96.2%
Cc1nn(-c2ccccc2)c2nc(Cl)c(C=O)c(-c3ccccc3)c12	111%
O=[N+]([O-])c1cc(Cl)cc(Cl)c1O	96.9%
CC(C)(C)c1ccc(S(=O)(=O)Oc2ccc(NC(=O)C3CCCCC3)cc2)cc1	60.1%
C/C(=C/CCC(C)[C@@H]1CC[C@]2(C)C3=C(CC[C@@]12C)[C@@]1(C)CCC(=O)C(C)(C)[C@@H]1CC3)C(=O)O (stereo not given in full)	-76.8% (active)
N#CC1=CC2CN(Cc3ccccc3)C1C1C(=O)N(c3ccccc3)C(=O)C21 (stereo not given)	86.4%
CC(=O)N[C@H](C(=O)N[C@@H](CCCNC(=N)N)C(=O)N[C@@H](CCCCN)C(=O)N[C@@H](CCCNC(=N)N)C(=O)N[C@]1(C)CCC/C=C\CCC[C@@](C)(C(=O)N[C@@H](CC(C)C)C(=O)N[C@@H](CC(C)C)C(=O)N[C@@H](CCC(N)=O)C(=O)N[C@@H](CCC(=O)O)C(=O)N[C@@H](CCCNC(=N)N)C(=O)N[C@@H](CCC(=O)O)C(=O)N[C@@H](CC(C)C)C(=O)N[C@H](C(=O)N[C@@H](CCC(=O)O)C(N)=O)C(C)C)NC(=O)[C@H](CCCNC(=N)N)NC(=O)[C@H](CC(C)C)NC1=O)C(C)C	107%
COc1cc2c3c(n(C4CCN(C)CC4)c(=O)c2cc1OC)-c1cc2c(cc1C3=O)OCO2	60.9%
COc1ccc(-c2nn(-c3cccc(Cl)c3)cc2-c2c(C#N)c(=O)n3[nH]c(-c4ccc(C)cc4)nc3c2C#N)cc1	-10.9% (active)
CC(=O)C1N=NCC1c1ccccc1 (stereo not given)	99.3%

SMILES	growth
CCN(CC)CCCC(C)Nc1c2ccc(Cl)cc2nc2ccc(OC)cc12 (stereo not given)	-73.1% (active)
CCCCC/C=C/C/C=C/CCCCCCCC1=NC(C)(C)CN1C(C)C	28.5%
COc1cc(OC)c2c(=O)c(O)c(-c3ccccc3)oc2c1	73.2%
CCn1c(CSc2nc3ccccc3c(=O)n2CCc2ccccc2)n[nH]c1=S	88.8%
CS(=O)(=O)c1nccc(-c2c(-c3cccc(OCc4ccccc4)c3)nc3sccn23)n1	72.3%
Cc1cc(SCc2ccccc2)nc(N)n1	115%
Nc1c(Br)cc(Br)c2c1[nH]c(=O)c1ccccc12	100%
CCN(CC)CCOc1cccc2c1C(=O)c1ccccc1C2=O	94.4%
O=C(CCl)Nc1ccc(Cc2ccc(NC(=O)CCl)cc2)cc1	-35.3% (active)
O=C(Nc1ccccc1)Nc1ncnc2c1ncn2-c1ccccc1	81.4%
Cc1c2cnccc2c(C)c2c1oc1ccccc12	81.6%
COc1cccc(CNc2cccc3cn[nH]c23)c1O	98.7%
CN(C)CCOc1ccc(-c2nc3sccn3c2-c2ccnc(S(C)(=O)=O)n2)cc1	112%
COc1cccc(N=Nc2cccc(OC)c2)c1	90.7%
O=C(NCCNC(=O)c1ccc(F)cc1)Nc1ccc(-n2cc(-c3ccncc3)c(-c3ccc(Cl)c(O)c3)n2)cc1	-44.4% (active)
OCCn1cccn1	112%
COc1ccc2cc(-c3nc4ccccc4s3)c(Cl)nc2c1OC	102%
Cc1c2c(nn1C(=O)c1nn(-c3ccc(Cl)cc3)cc1O)-c1ccccc1CC2	27.2%
CCOC(=O)c1cc(C(=O)c2cc(OC)cc(OC)c2)n2ncc3ccccc3c12	15.7%
COc1ccc2nc3cc(Cl)ccc3c(Nc3cc(CN4CCCC4)c(O)c(CN4CCCC4)c3)c2n1	-82.5% (active)
